Screening results as filed in PubChem BioAssay.
CYP2C9 inh: blockers of cytochrome P450 2C9 activity – biochemical, luminescence, ADME assay, primary screen | P11712 | CYP2C9 Supersomes, luciferin-H conversion | inhibition, % at 5 µM | 96,000 tested, 20% active;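 active = blocking of liver enzyme CYP2C9 beyond about 50% at 5 µM, limit read from the data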
Target sequence (P11712 whole entry, looked up): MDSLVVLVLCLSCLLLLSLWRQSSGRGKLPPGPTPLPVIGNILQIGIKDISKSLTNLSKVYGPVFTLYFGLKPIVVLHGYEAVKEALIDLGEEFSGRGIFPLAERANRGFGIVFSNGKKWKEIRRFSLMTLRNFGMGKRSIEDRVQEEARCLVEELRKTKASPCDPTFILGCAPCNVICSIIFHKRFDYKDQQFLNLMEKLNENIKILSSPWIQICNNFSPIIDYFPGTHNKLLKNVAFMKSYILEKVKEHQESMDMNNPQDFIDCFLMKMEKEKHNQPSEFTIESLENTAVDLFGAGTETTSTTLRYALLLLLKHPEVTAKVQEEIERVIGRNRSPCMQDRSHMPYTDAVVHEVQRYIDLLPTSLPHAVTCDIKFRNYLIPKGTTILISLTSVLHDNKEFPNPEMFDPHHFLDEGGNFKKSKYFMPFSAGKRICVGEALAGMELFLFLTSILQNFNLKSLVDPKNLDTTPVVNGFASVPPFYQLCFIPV
CYP2C19 activ: human CYP2C19 activators, primary screen, biochemical, luminescence | Cytochrome P450 2C19 (Homo sapiens), P33261 | recombinant CYP2C19, luciferin-H EGE luminescence; stronger effect = higher value; 0 = fully inhibited enzyme, 1 = untreated enzyme | activation factor at 5 µM | 96,000 tested, under 10 active | AID 1025, 2008;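 active = activation factor of at least 2 at 5 µM in the primary screen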;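 note: 0 = wells with 2.5 mM tranylcypromine and 1 = vehicle-only wells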
CYP2C9 activ: human CYP2C9 activators, primary screen, biochemical, luminescence; 96,000 tested, 1.4% active; activation factor at 5 µM; recombinant CYP2C9, luciferin-H conversion; stronger effect = higher value; factor 1 = untreated enzyme, 0 = blocked; Cytochrome P450 2C9 (Homo sapiens), P11712; AID 1024, 2008;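 active = activation factor of 2 or more for CYP2C9 at a 5 µM dose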;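 note: 0 = sulfaphenazole-blocked wells and 1 = vehicle-only wells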
CYP2C19 inhib: blockers of cytochrome P450 2C19 activity – biochemical, luminescence, ADME assay, primary screen; CYP2C19 Supersomes, luciferin-H EGE luminescence, 30 min; inhibition, % at 5 µM; 96,000 tested, 21% active; AID 778, 2007;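 active = CYP2C19 inhibition above a set limit at 5 µM in the primary screen, cut at about 50% in these data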;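 note: plate controls were negative control wells for no effect and 2.5 mM tranylcypromine positive control for full effect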
Cav32 inh: Cav3.2 calcium influx blockers – cell-based, Fluo-4 calcium fluorescence, FDSS, MLSMR library, primary screen; Voltage-dependent T-type calcium channel subunit alpha-1H (Homo sapiens), O95180; Cav3.2-expressing cells; stronger effect = lower value; B-score at 10 µM; 100,000 tested, 4% active;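 active = single-dose well whose peak fluorescence ratio is a statistical outlier from its plate by either plate-standardised score or position-corrected B-score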
Numbers without * were called inactive; / = no result given. An excerpt weighted towards active compounds, which were near 27% of everything screened.

SMILES	CYP2C9 inh	CYP2C19 activ	CYP2C9 activ	CYP2C19 inhib	Cav32 inh
CCOc1cccc(-c2nnc3sc(COc4ccc(Cl)cc4)nn23)c1	20	0.9	0.8	11	-0.12
CC(=O)Nc1ccc(S(=O)(=O)Nc2c(C)n(C)n(-c3ccccc3)c2=O)cc1	-7	1.1	1.1	-13	0.14
CC(=O)Nc1cccc(NC(=O)CSc2ncc(-c3ccc(Cl)cc3)n2Cc2ccco2)c1	42	0.5	0.6	48	-3.8*
CC(=O)Nc1cccc(Oc2cc(C#N)c(C#N)cc2N2CCCCCC2)c1	100*	0	0	96*	-1.9
CN(CCC(=O)Nc1ccc2c(c1)OCO2)Cc1ccccc1	52*	0.7	0.5	32	0.78
O=C1NN(c2ccc(F)c(Cl)c2)C(=O)/C1=C\c1cccc(OC(=O)c2cccs2)c1	51*	1.2	0.5	-17	0.2
CCOC(=O)c1c(C)c(C(=O)N2CCN(c3cccc(Cl)c3)CC2)c(C)n1C	74*	0.3	0.3	67*	-0.62
COc1cccc(/C=N/n2cnc3ccccc32)c1OC	46	0.2	0.5	83*	-2
COc1ccc2c(c1)c(=O)cc(-c1ccccc1)n2C	/	/	/	/	3.1
COc1ccc(/C=C/C(=O)c2ccc(Cl)s2)cc1O	59*	0.5	0.4	54*	0.15
O=C(O)c1cc(C2CC2)nn1-c1ccccc1	-13	1.1	1.1	-6	-0.077
COc1ccc(C(=O)O)cc1S(=O)(=O)Nc1cccc(C)c1	-10	1.1	1.1	-13	0.011
COc1cc(C2C(C#N)=C(N)Oc3n[nH]c(C)c32)ccc1OC(=O)c1ccccc1 (centres undefined)	9	1.1	0.9	-7	0.55
Cc1ccc(OCC(=O)Nc2cccc3nsnc23)c(C)c1	8	0.3	0.9	74*	-0.27
O=C(CC12CC3CC(CC(C3)C1)C2)NCO	-10	1	1.1	-1	0.063
O=C(C1CCN(S(=O)(=O)c2cccnc2)CC1)N1CCN(c2cccc(Cl)c2)CC1	-13	0.6	1.1	42	-0.23
CCOc1ccc(-c2nc(CSc3nnc(C)s3)cs2)cc1OC	10	0.8	0.9	22	0.34
CCn1c(=O)c2c(n3cnnc13)-c1ccccc1CC21CCCCC1	27	0.8	0.7	16	0.29
COc1ccc(NC(=O)CSc2nccn2-c2cccc(OC)c2)cc1	70*	0.4	0.3	59*	0.021
COC(=O)c1cccc(NC(=O)C23CC4CC(C2)CC(n2cncn2)(C4)C3)c1	/	/	/	/	0.53
O=c1cc(CSc2nnc(-c3cccs3)n2Cc2ccccc2)nc2sc3ccccc3n12	95*	0.1	0	93*	-1.8
CCOc1cccc(-c2nnc3sc(COc4ccccc4)nn23)c1	5	1.1	1	-5	-0.14
CCOC(=O)N1C2=NC(C(=O)OC)=C(C(=O)OC)[C@@H]3Nc4ccccc4[C@]23C[C@H]1C(=O)OC	/	/	/	/	0.013
CN1C2=NCCN2C(=O)c2ccccc21	-10	0.9	1.1	6	1
O=C(NC1CCCCNC1=O)c1ccc(Cl)cc1 (centres undefined)	52*	1.1	0.5	-14	0.4
SMILES	CYP2C9 inh	CYP2C19 activ	CYP2C9 activ	CYP2C19 inhib	Cav32 inh
Cc1ccc(C(O)P(=O)(OC2CCCCC2)OC2CCCCC2)cc1 (centres undefined)	62*	0.1	0.4	89*	-4.2*
CCNC(=S)NNC(=O)c1cc(-c2cc(C)ccc2C)nc2ccccc12	66*	0.7	0.3	26	-1.1
CCOC(=O)c1cc2sccc2n1CC(=O)OC	23	0.5	0.8	49	0.084
CCC1C(C#N)=C(N)OC2=C1C(=O)CC(C)(C)C2 (centres undefined)	/	/	/	/	-0.12
CCOC(=O)C1=NN(c2cccc(C)c2)C2(S1)SC(C(C)=O)=C(C)N2c1ccccc1 (centres undefined)	80*	0.5	0.2	47	-3.5*
CC1(c2nnc(-c3cccc(Cl)c3)o2)CC(c2ccc(Br)cc2)=NO1 (centres undefined)	/	/	/	/	-0.75
O=c1[nH]c(=O)n(Cc2ccco2)c2c1C(C(F)(F)F)(C(F)(F)F)N=C(C1CCCCC1)N2	3	0.9	1	10	0.074
Cc1cc(C(=O)CSc2nn3c(=O)c(C(C)(C)C)nnc3s2)c(C)n1-c1ccc(F)cc1	58*	0.7	0.4	31	-2.1
CSCCC(NC(=O)c1ccoc1C)C(=O)O (centres undefined)	16	1	0.8	-3	-0.47
Fc1ccc(Br)cc1C1C=C(c2cccnc2)Nc2ncnn21 (centres undefined)	54*	0.1	0.5	88*	-3
COc1cc(NS(=O)(=O)c2ccc(NC(C)=O)cc2)ncn1	3	0.9	1	8	0.22
COCCNC(=O)c1ccc(CS(=O)(=O)c2ccc(Cl)cc2)o1	15	0.9	0.8	10	-0.34
Cc1cc(Nc2ccccc2)n(CCOC(=O)COc2ccccc2)n1	22	0.7	0.8	33	-2.9
N#Cc1c(NC(=O)c2ccncc2)sc2c1CCC2	53*	0.3	0.5	73*	-0.19
CC(C)OC(=O)C1CC=CCC1C(=O)Nc1ccc(Cl)cc1 (centres undefined)	52*	0.1	0.5	91*	-0.28
Fc1ccc2nc3n(c2c1F)CCCCCC3	5	0.5	0.9	49	-0.21
O=C(Nc1nc(-c2cccs2)cs1)c1ccc(Cl)s1	/	/	/	/	-4.1*
OCc1nc2ccccc2n1CCCOc1ccc(Br)cc1	26	0.5	0.7	49	-1.7
CCOC(=O)c1ccc(NC(=O)c2ccc3c(c2)OCO3)cc1	0	1	1	3	0.05
CCCCOC(=O)Nc1ccc(C)c(Cl)c1	11	0.8	0.9	25	/
CCSc1nnc(-c2ccncc2)o1	/	/	/	/	0.34
COc1ccc2[nH]cc(C(=O)CN(C)CCc3ccc(OC)c(OC)c3)c2c1	91*	0.1	0.1	85*	/
Cc1cc(Oc2ccc(C#N)cc2)nc(N2CCOCC2)n1	38	0.8	0.6	17	-0.056
O=C(NCc1ccccc1)C1=C[C@@H](c2coc3ccccc3c2=O)C[C@@H](OCc2ccc(CO)cc2)O1	/	/	/	/	-0.48
COc1cc(OC)cc(C(=O)NC(=S)Nc2cccnc2)c1	78*	0.2	0.2	76*	-0.11
CCOC(=O)c1cnc(SCC(=O)NCc2cccs2)nc1N	93*	0.2	0.1	80*	0.17
CCNC(=O)Nn1c(C)nnc1C	-18	1.2	1.2	-16	0.49
CC(C)(C)C(=O)NC(NC(=S)Nc1sc2c(c1C#N)CCCC2)C(Cl)(Cl)Cl (centres undefined)	29	1.1	0.7	-12	-1.5
